This is an account of results in PubChem BioAssay (NCATS).

Results filed as inconclusive are left out. Unmarked numbers belong to inactive results. Active and inactive are the calls of the source. Calls come from the whole dose curve; as a rule, active = well fitted inhibition curve with a large enough effect; inconclusive = small, poorly fitted or top-dose-only effect; inactive = flat fitted curve, though single readings scatter.
Potency is the fitted concentration of half-maximal effect.

A short description of this assay: qHTS for Inhibitors of Plasmodium falciparum (7G8) proliferation (AID 504316).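 For activity change, negative = inhibition: 0% = DMSO vehicle and -100% = 0.29 µM artemisinin full kill.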 Note: nearly all actives have a fitted effect of over 65% in size. Conditions: P. falciparum 7G8 in erythrocytes, SYBR Green DNA, 72 h; series mostly up to 6.7 µM; activity change, negative = inhibition: at the top concentration. The source says: Plasmodium falciparum is a virulent malarial parasite that kills 1-2 million people worldwide each year. Malaria not only inflicts tremendous suffering and morbidity on the human population, but has dramatically influenced the course of civilization with profound sociological and economic implications (Shah, S. 2010). Transmitted by mosquitoes, the sporozoite form of the parasite enters the blood stream to infect hepatocytes, where they become merozoites that infect red blood cells (erythrocytes). Within erythrocytes, merozoites begin a […] cycle of growth and division, after which the parasite is released to infect new red blood cells. Gametocytes, which form within erythrocytes as well, circulate in the bloodstream and are ingested by the mosquito, thereby completing the life cycle (see CDC website). To profile malarial lines for differential chemical responses and to identify inhibitors of malarial growth, an assay that measures P. falciparum growth and replication within erythrocytes was employed. This assay uses a DNA binding fluorescent dye (SYBR Green) to detect parasite DNA following cell lysis. Because mature erythrocytes lack DNA, only Plasmodium-derived DNA is detected. The P. falciparum line cp250, derived from a malarial isolate from Cambodia, (Mu, J., et al. 2010) was added to the panel of lines, Dd2, HB3, 7G8 and GB4 in this study. Laboratory of Assay Development and Screening Technology [ADST] and NIH Chemical Genomics Center [NCGC] Boston University, Chemistry Department, Center for Chemical Methodology and Library Development [CMLD-BU] NIH National Institute of Allergy and Infectious Diseases [NIAID]
ADST Assay Protocol Summary: The 1536-well SYBR Green viability assay was based on the method of Bennett et al (2004) and described previously in 1536-well format (Yuan J., et al. 2009). For screening 3 ul culture medium was dispensed into 1536 well black clear bottom plates (Aurora Biotechnologies) using a Multidrop Combi (Thermo Fisher Scientific Inc.), 23 nL compounds in DMSO were added by a pin transfer (Cleveland, P.H. and Koutz, P.J, 2005) using a pin tool-based delivery system (Kalypsys), and 5 ul of erythrocytes infected with P. falciparum one of five lines (cp250, Dd2, HB3, 7G8 or GB4, 0.3% parasitemia, 2.5% hematocrit final concentration) were added. The plates were incubated at 37C in a humidified incubator in 5% CO2 for 72 h, and 2 ul lysis buffer (20 mM Tris HCl, 10 mM EDTA, 0.16% saponin, 1.6% triton X, 10X SYBR Green I (supplied as 10,000X final concentration by Invitrogen) was added to each well. The plates were mixed for 25 sec with gentle shaking and incubated overnight at room temperature in the dark. The following morning, fluorescence intensity at 485(14) nm excitation and 535(25) nm emission wavelengths was measured on an EnVision (Perkin Elmer) plate reader. Plate reads were normalized relative to the control inhibitor (0.29 uM artemisinin) and vehicle (DMSO) wells present on each plate and then corrected by an algorithm using vehicle-only control plates at the beginning and end of the compound plate stack. References Shah, S. (2010). The Fever: how malaria has ruled humankind for 500,000 years. New York, Sarah Crichton Books. CDC web site, http://www.cdc.gov/malaria/about/biology/index.html Mu, J., Myers, R.A., Jiang, H., Liu, S., Ricklefs, S., Waisberg, M., Chotivanich, K., Wilairatana, P., Krudsood, S., White, N.J., et Plasmodium falciparum genome-wide scans for positive selection, recombination hot spots and resistance to antimalarial drugs Nature Genetics 2010, 42, pp 268-271 Bennett TN, Paguio, M., Gligorijevic, B., Seudieu, C., Kosar, A. D., Davidson, E., and Roepe, P. D. Novel, rapid, and inexpensive cell-based quantification of antimalarial drug efficacy Antimicrobial Agents Chemother. 2004, 48(5): pp 1807-10 Yuan J, Johnson RL, Huang RL, Wichterman J, Jiang HY, Hayton K, Fidock DA, Wellems TE, Inglese J, Austin CP, Su XZ. […]
For orientation: In qHTS, concentration-response curves come from the screen itself.
For the molecule `CCN1C(=O)N[C@@H](c2cccc(F)c2)C(C(=O)OC)=C1C`, the “activity change, negative = inhibition” value is -0.222%.

With `COC(=O)[C@@H]1[C@@H](C)N(Cc2ccccc2)C(=O)N[C@H]1c1ccccc1`, the “activity change, negative = inhibition” value was -11.2%.

Regarding `COC(=O)CCC(=O)OC1(C)C(=O)C2=CN(CC3CC3)C(c3ccc(OC)cc3)=CC2=C(Br)C1=O` (stereo not given), the “activity change, negative = inhibition” value was -2.23%.

For `COC(=O)C1=C(C(=O)OC)[C@@H]2N(C)c3ccccc3[C@@]23C[C@@H](C(=O)OC)N(C(=O)COCc2ccccc2)C3=N1`, the “activity change, negative = inhibition” value was 1.65%.

Regarding `COC(=O)CCCC1=CC2=CC(=O)C(C)(OC(=O)c3cccs3)C(=O)C2=CN1Cc1ccc2c(c1)OCO2` (stereo not given), the “activity change, negative = inhibition” value is -7.01%.

Regarding `CC(C)C(=O)N[C@@H]1CCCN1C(=O)C=Cc1ccccc1`, the “activity change, negative = inhibition” value is 5.44%.

For `COC(=O)CCC(=O)OC1(C)C(=O)C2=CN(C3CC3)C(c3ccc(OC)cc3)=CC2=C(Br)C1=O` (stereo not given), the “activity change, negative = inhibition” value is -19.3%.

In the case of `COC(=O)C1=C(C(=O)OC)[C@@H]2N(Cc3ccccc3)c3ccccc3[C@@]23C[C@@H](C(=O)OC)N(C(=O)C2CCC2)C3=N1`, the “activity change, negative = inhibition” value is -3.72%.

`C[C@H]1Cc2c(COc3ccccc3)nc3c(c2CO1)CN(C(=O)NCCc1c[nH]c2ccccc12)CC3`: the “activity change, negative = inhibition” value is -1.72%.

On to `COC(=O)CCCC1=CC2=CC(=O)C(C)(OC(=O)c3cccs3)C(=O)C2=CN1CCCCO` (stereo not given), for which the Potency result was “inactive”.

In the case of `CC(C)OCCCN1C=C2C(=O)C(C)(OC(=O)CCc3ccccc3)C(=O)C=C2C=C1c1ccc(C#N)cc1` (stereo not given), the “activity change, negative = inhibition” value is 0.465%.

As to `COC(=O)C1=C(C(=O)OC)[C@@H]2N(C)c3ccccc3[C@@]23C[C@@H](C(=O)OC)N(S(=O)(=O)c2ccc(C)cc2)C3=N1`, the “activity change, negative = inhibition” value was -13.3%.

As for `COC(=O)CCCC1=CC2=C(c3ccccc3)C(=O)C(C)(OC(=O)C3CCCC3)C(=O)C2=CN1C1CC1` (stereo not given), the “activity change, negative = inhibition” value is -1.33%.

With `COCCN1C(=O)N(C)[C@@H](c2ccccc2)C(C(C)=O)=C1C`, the “activity change, negative = inhibition” value is -13.1%.

`CC1(OC(=O)CCc2ccccc2)C(=O)C=C2C=C(c3ccc(C#N)cc3)N(C3CC3)C=C2C1=O` (stereo not given): the “activity change, negative = inhibition” value was -16%.

For `CCCCC1=CC2=C(c3ccco3)C(=O)C(C)(OC(=O)c3ccc(OC)cc3)C(=O)C2=CN1C1CC1` (stereo not given), the “activity change, negative = inhibition” value is 0.932%.

With `COC(=O)C1=C(C)N(Cc2ccccc2)C(=S)NC1c1cccc(F)c1` (stereo not given), the “activity change, negative = inhibition” value was -6.1%.

On to `COC(=O)C1=C(C)N(Cc2ccccc2)C(=O)N[C@H]1c1ccco1`, for which the “activity change, negative = inhibition” value is 0.278%.

As to `CCCC[C@]12Cc3c(ccc4ccccc34)[C@H](O1)C1=C(O2)C(=O)c2ccccc2C1=O`, the Potency is 1510 nM (active).

For `CC1(OC(=O)CCc2ccccc2)C(=O)C=C2C=C(c3ccc(C#N)cc3)N(CCc3ccccn3)C=C2C1=O` (stereo not given), the “activity change, negative = inhibition” value is 5.76%.

In the case of `CC1(OC(=O)c2cnc3ccccc3n2)C(=O)C=C2C=C3CCCN3C=C2C1=O` (stereo not given), the Potency result is “inactive”.

Consider `COC/C=C/C1=CC2=CC(=O)C(C)(OC(=O)c3cnc4ccccc4n3)C(=O)C2=CN1CC(C)C` (stereo not given), for which the “activity change, negative = inhibition” value was -0.706%.

Regarding `CCOC(=O)CN1C(=O)N[C@@H](c2cccs2)C(C(C)=O)=C1C`, the “activity change, negative = inhibition” value is -3.55%.

As for `COCCN1C(=O)N[C@@H](c2cccc(F)c2)C(C(C)=O)=C1C`, the “activity change, negative = inhibition” value is 2.85%.

With `CCN1C(=O)NC(c2ccc(Br)cc2)C(C(=O)OC)=C1C` (stereo not given), the “activity change, negative = inhibition” value was -3.36%.

As to `COC(=O)CCC(=O)OC1(C)C(=O)C=C2C=C(C3CC3)N(Cc3ccccc3)C=C2C1=O` (stereo not given), the “activity change, negative = inhibition” value is 5.59%.

For the molecule `COC[C@@H](O)[C@@H](OC)[C@H](OC)[C@H](Cc1c(OC)cc(OC)cc1OC)OC`, the “activity change, negative = inhibition” value was 9.62%.

For `C=CCOC(=O)N[C@@H](c1ccc(Br)cc1)C(C(C)=O)C(C)=O`, the “activity change, negative = inhibition” value was 10.2%.

`COCCN1C(=O)N[C@@H](c2ccccc2)[C@H](C(=O)OC)[C@H]1C`: the “activity change, negative = inhibition” value was -14%.

As to `COC(=O)CCCC1=CC2=CC(=O)C(C)(OC(=O)c3cccs3)C(=O)C2=CN1c1cccc(C#N)c1` (stereo not given), the “activity change, negative = inhibition” value is -2.35%.

`C=CCOC(=O)N[C@H](C(C(=O)OC)=C(C)NCc1ccccc1)c1cccc(F)c1`: the “activity change, negative = inhibition” value is 5.9%.

In the case of `COC(=O)C1=C(C(=O)OC)[C@@H]2Nc3ccccc3[C@@]23C[C@@H](C(=O)OC)N(S(=O)(=O)c2ccc4c(c2)OCCN4C)C3=N1`, the Potency was 1510 nM (active).

As to `O=C1c2cc(Br)ccc2O[C@@H](c2ccc3c(c2)OCO3)[C@@H]1O`, the “activity change, negative = inhibition” value was -1.62%.

As to `CCOC(=O)CCCNC(=O)N1CCc2nc(-c3ccccc3)c3c(c2C1)CO[C@@H](C)C3`, the “activity change, negative = inhibition” value was -1.19%.

In the case of `COC(=O)CCCC1=CC2=CC(=O)C(C)(OC(=O)c3cccs3)C(=O)C2=CN1c1ccccc1` (stereo not given), the Potency result was “inactive”.

For `COC(=O)CCCC1=CC2=C(c3ccccc3)C(=O)C(C)(OC(=O)C3CCCC3)C(=O)C2=CN1CCc1ccccn1` (stereo not given), the Potency result is “inactive”.

As to `CCOC(=O)CN1C(=O)NC(c2cccc(C(F)(F)F)c2)C(C(C)=O)=C1C` (stereo not given), the “activity change, negative = inhibition” value is 3.22%.

As to `COC(=O)C1=C(C)N(Cc2ccccc2)C(=O)NC1c1ccco1` (stereo not given), the “activity change, negative = inhibition” value is -2.04%.

As to `CCN1C(=O)N[C@@H](CCc2ccccc2)[C@H](C(=O)OC)[C@H]1C`, the “activity change, negative = inhibition” value is -13.3%.

On to `COc1ccc(C2=CC3=C(Br)C(=O)C(C)(OC(=O)c4cnc5ccccc5n4)C(=O)C3=CO2)cc1` (stereo not given), for which the “activity change, negative = inhibition” value was 12%.
